# Assay outcomes as filed in PubChem.
# HCV inhibitor = qHTS Assay for Inhibitors of Hepatitis C Virus (HCV); AID 651820, 2012; Potency, µM (doses to about 41.8 µM), inactives show at the top dose activity change, negative = inhibition, usual class: inhibitors; Huh7.5.1 HCVcc-Cre infection, luciferase reporter, 44 h; hit rate 3.4% among 340,000; active = well fitted inhibition curve with a large enough effect; inconclusive = small, poorly fitted or top-dose-only effect, or another doubt; inactive = no such curve, though single readings can be large or run the other way; also: potency is read from the fitted curve at half-maximal effect
#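 Infectious HCV cell culture screen: compound-treated cells (1,000/well, pre-plated 4 h) are infected with HCVcc-Cre at roughly 0.5 moi and grown 44 h. Infection is quantified by luciferase signal after 15 min substrate incubation at room temperature.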
# Marburg entry inh = qHTS for inhibitors of binding or entry into cells for Marburg Virus. Marburg virus pseudotyped entry inhibition, cell reporter. Potency, µM (doses to about 37.8 µM), without a hit: at the top dose activity change, negative = inhibition, most hits filed as inhibitors. hit rate 1.8% among 300,000; calls by dose curve; tested in HEK293 cells; also: potency is read from the fitted curve at half-maximal effect
# HCMV antiviral = qHTS Assay for inhibitors of the human cytomegalovirus (HCMV) | AID 1259415, 2018 | activity change, negative = inhibition, % at 57.5 µM | hit rate 4.5% among 410,000 | HFF cells, HCMV-luciferase reporter, 72 h; active compounds read low; in the data active = activity change below about -60%; inconclusive = no clear call, values can overlap the other calls; inactive = above about -39%
#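 Two compound doses tested in HFFs infected with HCMV-luciferase, MOI 1 PFU/cell, 72 h at 37C. Lysate luminescence read with OneGlo; data normalized against buffer-only and 10uM Salinomycin inhibitor controls.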
# Lassa entry inh = qHTS for Inhibitors of binding or entry into cells for Lassa Virus | Lassa virus pseudotype entry inhibition, cell reporter | Potency, µM (doses to about 37.9 µM), without a hit: top-dose activity change, negative = inhibition, usual class: inhibitors | hit rate 1.2% among 300,000; calls by dose curve; tested in HEK293 cells; also: potency is read from the fitted curve at half-maximal effect; nearly all actives have a fitted effect of over 50% in size
# Vaccinia mCherry = qHTS for Stage-Specific Inhibitors of Vaccinia Orthopoxvirus: mCherry Reporter Primary qHTS. Vaccinia virus mCherry reporter infection, fluorescence. Potency, µM (highest dose often 36.5 µM), without a hit: at the highest dose activity change, negative = inhibition, usual class: inhibitors. hit rate 0.63% among 310,000; calls by dose curve; tested in A549 cells; also: potency is read from the fitted curve at half-maximal effect; nearly all actives have a fitted effect of over 35% in size
# VACV Venus inh = qHTS for Stage-Specific Inhibitors of Vaccinia Orthopoxvirus: Venus Reporter Primary qHTS. hit rate 0.46% among 330,000. Potency, µM (titrated, usually from 36.5 µM), for inactives: top-dose activity change, negative = inhibition, usual class: inhibitors. Vaccinia virus Venus reporter expression, fluorescence; calls by dose curve; tested in A549 cells; also: potency is read from the fitted curve at half-maximal effect; nearly all actives have a fitted effect of over 30% in size
# Numbers without * were called inactive; i = inactive; ? = inconclusive; / = no result given; + = active, no number; ! = repeats disagree; [ ] = remark or other dose. Hits are enriched below; roughly 7.8% of the tested compounds scored in any of these assays. % is scaled to controls: 0 for no effect and ±100 for the full control effect.
SMILES,HCV inhibitor,Marburg entry inh,HCMV antiviral,Lassa entry inh,Vaccinia mCherry,VACV Venus inh
COc1ccccc1-n1c(SCC(=O)c2ccc(O)cc2O)nc2cc([N+](=O)[O-])ccc21,13%,2.2µM*,134,4%,?,?
COC(=O)c1ccc(OC)c(CN2CCCN(Cc3ccc(C)cc3)S2(=O)=O)c1,/,/,+,2%[46.1 µM],-2%,-1%
CCOc1ccc(Nc2ncnc3c2c(-c2ccccc2)cn3-c2cccc(C)c2)cc1,/,/,-14,5%[46.1 µM],-17%,-5%
COc1ccc(C(C)=O)cc1CSc1nnc(Nc2ccc(C)cc2C)s1,?,?,-30,?,?,8%
CCCn1c2c(c(O)c(C(=O)NCc3ccccc3)c1=O)CCCC2,5µM*,-6%,23,-24%,-28%,-17%
CC(C)N(C(=O)[C@H]1C[C@H](CC(=O)NCCCN(C)C)C(=O)N2CCc3c([nH]c4ccc(Cl)cc34)[C@]12C)C(C)C,10µM*,/,-10,/,i,-5%
CC1=C[C@@H](COCc2ccccc2)O[C@@]2(C1)C(=O)N(CC1CC1)c1ccccc12,/,1%[14.2 µM],/,/,/,/
C[C@@H]1C=CCC(=O)N[C@@H](c2ccc3ccccc3c2)[C@H](C)C=CCC(=O)N[C@@H]1c1ccc2ccccc2c1,/,2.7µM*,/,/,/,/
COc1ccc(N(C)C(=O)NCc2noc3ccc(C)cc23)c(OC)c1,/,/,-82*,2%[46.1 µM],-3%,6%
O=C(Cc1csc(NC(=O)Nc2cccc(Cl)c2)n1)NCc1ccccn1,?,?,39,-10%,?,-24%
O=C(N/N=C/c1[nH]c2ccccc2c1Cl)c1cccc(Br)c1,7.1µM*,?,-32,-12%[46.1 µM],-10%,0%
CCOc1ccc(S(=O)(=O)N2CCN(C(=O)c3ccc(C)c(S(=O)(=O)N4CCOCC4)c3)CC2)cc1,?,?,-61*,?,?,-28%
COc1ccc(-c2cc(-c3c(O)c(OC)c4occc4c3OC)[nH]n2)cc1OC,11µM*,-19%,20,-34%,-6%,?
CCc1ccc(CN(Cc2ccco2)C(=O)COc2ccccc2Cl)cc1,/,?,-6,-10%[46.1 µM],-6%,-2%
O=C(CCOc1ccccc1)N(Cc1cccnc1)c1nc2c(Cl)cccc2s1,/,/,?,14%[46.1 µM],-1%,?
O=C(CN1CCOCC1)N1CC(=O)N2[C@@H](CO)[C@H](c3ccc(Br)cc3)[C@@H]2C1,/,/,-2,/,/,/
CN[C@H](CC(C)C)C(=O)N[C@H]1C(=O)N[C@@H](CC(N)=O)C(=O)N[C@@H]2C(=O)N[C@H]3C(=O)N[C@H](C(=O)N[C@H](C(=O)O)c4cc(O)cc(O)c4-c4cc3ccc4O)[C@H](O)c3ccc(c(Cl)c3)Oc3cc2cc(c3O[C@@H]2O[C@H](CO)[C@@H](O)[C@H](O)[C@@H]2O[C@H]2C[C@](C)(N)[C@H](O)[C@H](C)O2)Oc2ccc(cc2Cl)[C@H]1O,/,-11%,/,43%,/,/
Cc1[nH]n2c(=O)cc(C(C)C)nc2c1-c1ccccc1,-23%,?,42,-11%,-7%,-20%
COc1ccc(NC(=S)N(CCCN2CCN(C)CC2)Cc2cccs2)cc1,-2%,?,?,?,-13%,-4%
CCOC(=O)Cc1c(-c2cccc(Cl)c2)nc2c3ccccc3ccn12,/,/,30,/,36%,10%
COc1ccc(NC(=O)Nc2ccccc2SC)cc1OC,?,/,-1,/,-6%,-6%
Cc1ncc2c(c1CNC(=O)/C=C/c1cccs1)CCN(C(=O)C1CC(=O)OC13CCCCC3)C2 (stereo unspecified),/,/,/,/,-13%,9%
O=C(C(=O)N1CCC(c2ccccc2)CC1)c1ccc(F)c(F)c1,/,/,-62*,/,?,-5%
O=C(c1ccc(Cl)cc1)C1CCCN(Cc2ccc3ncccc3c2)C1 (stereo unspecified),?,?,-75*,/,i,-23%
CC(NC(=O)C1CCN(S(=O)(=O)c2cccc3nonc23)CC1)c1ccccc1 (stereo unspecified),5%,-13%[46.1 µM],-88*,-12%[46.1 µM],-14%,-16%
SMILES,HCV inhibitor,Marburg entry inh,HCMV antiviral,Lassa entry inh,Vaccinia mCherry,VACV Venus inh
COc1cc(/C=C/C(=O)O)cc(OC)c1,16%,/,/,/,-11%,-6%
COc1ccccc1NS(=O)(=O)c1cccc(NS(=O)(=O)c2cc(C(=O)O)ccc2OC)c1,6%,-11%,-102*,14%,-13%,-6%
c1ccc(-n2cccc2CNC2CCCCC2)cc1,6%,21µM*,/,2%,-19%,-12%
C[C@@H]1CCC(=O)N(CC[C@H](Oc2ccccc2)c2ccccc2)CC1,-19%,/,-64*,/,-26%,-8%
O=C(O)CCCc1ccc(N(CCCl)CCCl)cc1,-15%[8.37 µM],3.2µM*!,1,-29%,-8%,-24%
CC(Sc1nc(-c2ccccc2)cc(C(F)(F)F)n1)C(=O)NCc1ccco1 (stereo unspecified),11µM*,?,-38,-9%,-25%,-12%
COC(=O)c1c(-c2ccc(OC)cc2)sc2cc(OC)c(OC)cc12,?,/,69,/,?,-18%
Cc1ccc(Nc2nc(-c3cccs3)cs2)nc1,?,/,103,/,/,/
Cc1ccc(N(C(=O)c2nsc(Cl)c2Cl)C(C(=O)NC2CCCC2)c2ccc(O)cc2)cc1C (stereo unspecified),?,?,?,1.6µM*,-11%,?
Cc1cc(C)cc(N(C)S(=O)(=O)c2nnc(NC(=O)C(C)C)s2)c1,24%,?,?,?,-11%,-23%
O=c1[nH]c(-c2ccccc2)cn1C1CCN(Cc2ccc(-c3nc4ccccc4nc3-c3ccccc3)cc2)CC1,/,/,118,/,/,/
O=C(CCl)N(CCc1ccccc1)CCc1ccccc1,?,?,-100*,?,i,-10%
COC(=O)C1(C)C2CC(C)C(c3ccccc32)N1C(=O)C(F)(F)F (stereo unspecified),/,-9%[14.2 µM],/,?,/,/
COc1ccc(C(C)(C)C)cc1NC(=O)c1[nH]c(C)c(C(C)=O)c1C,?,10µM*,9,11µM*,i,-15%
CCOC(=O)N1CCN(Cc2nc3cc(NC(=O)c4cccc(C)c4)ccc3n2C(C)C)CC1,/,?,-94*,-4%[46.1 µM],?,?
CC(=O)O[C@H]1C(=O)[C@@]2(C)[C@H]([C@H](OC(=O)c3ccccc3)[C@]3(O)C[C@H](OC(=O)[C@H](O)C(NC(=O)c4ccccc4)c4ccccc4)C(C)=C1C3(C)C)[C@]1(OC(C)=O)CO[C@@H]1C[C@@H]2O (stereo partly specified),?,/,-83*,/,?,-25%
COc1cc(OC)c(NC(=O)c2c(N3CCCC3=O)c3cc(C)ccc3n2C)cc1Cl,/,/,10,28%[46.1 µM],5%,-8%
O=C(c1cc2c(=O)oc3ccccc3c2s1)N1CCN(c2ccccc2)CC1,/,7%[46.1 µM],7,?,-14%,8%
COc1ccc(C(=O)/C=C/C(=O)N(CC(=O)NC2CCCCC2)Cc2ccccc2)c(O)c1,?,?,-99*,4µM*,i,-13%
CC(C)(O)C#Cc1ccc(C(=O)NCCN2Cc3ccccc3OC(c3ccccc3F)C2)o1 (stereo unspecified),/,/,/,/,-10%,1%
